The whole screen tested about 53,000 compounds, of which about 900 (1.7%) showed an effect of 50% or more. The full list was thinned out, with strong results kept by preference.
test system: Mycobacterium tuberculosis; assay: Cornell - Phenotypic assay to identify agents that inhibit growth of Mycobacterium tuberculosis; type: functional; set-up: scale not given: direction of the effect not stated beside the values; details: 10 mM as filed; unlikely as a test dose

Structure (SMILES)	Percent Effect
Cc1cc(C)n(-c2nc(NCCCO)c3c4c(sc3n2)CCCC4)n1	82.78%
Cn1cc(S(=O)(=O)Nc2c(F)cccc2N2CCCC2)cn1	-1.726%
Cc1ccc([C@]2(O)CC[C@H]3CN(Cc4ccccc4F)C[C@H]32)nc1.O=C(O)CC(O)(CC(=O)O)C(=O)O	8.735%
c1cc(CNCC2CNc3ccnn3C2)cc(OC2CCCCC2)n1 (stereo unspecified)	-14.29%
O=C(c1cccc2[nH]ncc12)N1CCCC1c1noc(C2CC2)n1 (stereo unspecified)	0.6634%
O=S(=O)(Nc1ccc(N2CCOCC2)cn1)c1cccc(F)c1	37.01%
CC1CCN(c2ccc(C(=O)N3CCCC3c3nncn3C)cn2)CC1 (stereo unspecified)	-18.06%
O=C(NCCS(=O)(=O)N1CCN(c2ncccn2)CC1)C1CC1	-28.73%
N#Cc1cccc(S(=O)(=O)Nc2c(F)cccc2N2CCCC2)c1	53.51%
CC(=O)N[C@@H]1CN(c2nc(CO)cs2)C[C@H]1c1ccc(C)o1	3.039%
Cc1cccc(CN2C(=O)C[C@H]3[C@@H]2CCN3Cc2ccc(F)cc2)n1.O=C(O)C(F)(F)F.O=C(O)C(F)(F)F	15.09%
O=C(c1cc(C2CC2)on1)N1CCC(Oc2ncccc2Cl)CC1	82.03%
CCc1ccc(CN2CCN(c3ncc(Cl)cn3)CC2)nc1	55.1%
COc1nsc2nc(C3CCCN3c3ncccn3)ccc12 (stereo unspecified)	56.9%
Cc1cn2c(n1)CCC(NC(=O)Cn1cncn1)C2 (stereo unspecified)	-12.63%
COCCC(=O)N1CCC(c2cncc(Oc3cccnc3)n2)CC1	-4.018%
Cc1cn([C@H]2CCNC[C@]2(C)O)c(=O)[nH]c1=O	34.03%
Cc1cc(C)nc(Nc2nccnc2C2CCCN(CCO)C2)n1 (stereo unspecified)	54.85%
Cc1ccc(C(=O)CC(SC2CCCCC2)C(=O)O)cc1 (stereo unspecified)	44.78%
Cc1cccc(C)c1NC(=O)CC(CN1CCN(C)CC1)C(=O)O (stereo unspecified)	68.43%
OC(COCc1ccco1)CN1CCC(Cn2cccn2)CC1 (stereo unspecified)	-18.82%
Cc1ccccc1CC(=O)N[C@@H]1CCC[C@@H](N2CCNC(=O)C2)[C@@H]1O	3.763%
CNC(=O)N1CCc2nc(C(=O)NCc3cccc(OC)c3)sc2CC1	-3.356%
Cc1nc(CNCC2CN(C)CCO2)cs1 (stereo unspecified)	0.5218%
CCc1ncc2c(n1)CN(Cc1nc(-c3ccco3)oc1C)CC2	-14.23%
O=C(c1c(F)cccc1F)N1CCC[C@@H]1Cn1c(=O)oc2ccccc21	34.56%

Structure (SMILES)	Percent Effect
CCOc1ccc(Cl)cc1C1CCCN1.Cl (stereo unspecified)	-3.998%
Cc1cnc(N2CCc3onc(COc4cccnc4)c3C2)nc1	-20.46%
CC(Cn1cccn1)NCc1csc(-c2ccc(F)cc2)n1 (stereo unspecified)	35.16%
COCCN1CCN(Cc2cccc(C(=O)N(C)C)c2)CC1	-27.32%
Cc1cnn(C2CN(Cc3nc(-c4ccsc4)no3)C2)c1	18.79%
Cn1cc(CN2CCC(c3ncc(Cl)cc3S(C)(=O)=O)CC2)cn1	39.28%
C1CC(CN2C[C@H]3CC[C@@H]2CN(Cc2noc(C4CCCC4)n2)C3)C1	50.34%
CCS(=O)(=O)N1CCCCC1c1nc(CC(C)C)no1 (stereo unspecified)	28.4%
CCn1nnc(NCc2cc(Br)cc(Br)c2OC)n1	31.18%
Cc1cc(N2CCCC2c2nnc3n2CCCCC3)nc(N)n1 (stereo unspecified)	-31.59%
CCc1c(O)nc(SCC(=O)Nc2ccccc2)n(C(C)CC)c1=O (stereo unspecified)	65.15%
CN(C)CCOC1CC2(CCN(c3cnccn3)CC2)c2ccccc21.O=C(O)C(F)(F)F (stereo unspecified)	-38.38%
CCOc1ccc(S(=O)(=O)NC(=O)c2c(C)noc2C(C)C)cc1	49.48%
COC(=O)c1cc(C(=O)N2CCc3ccc(F)cc3C2C)ccn1 (stereo unspecified)	5.538%
Cn1cc(N2C(=O)CC[C@@H]3[C@H]2CCN3C(=O)c2cscn2)cn1.O=C(O)C(F)(F)F	15.97%
COCCn1ccc2c(NC(=O)C(C)C)cccc21	18.08%
OCC1(Cc2ccc(Cl)cc2)CCN(Cc2ccccc2O)CC1	19.16%
Cc1cc(NC(=O)Cn2ccc(=O)c3ccccc32)[nH]n1	-8.025%
Cc1cc(C)cc(OCCN2CCn3c(C)nnc3C2)c1	12.04%
CCN1CCn2c(C)cnc2C12CCN(C(=O)c1cscn1)CC2.O=C(O)C(F)(F)F.O=C(O)C(F)(F)F	-12.15%
CN1C[C@H](O)[C@]2(CCN(Cc3ccc(OC(F)(F)F)cc3)C2)S1(=O)=O	30.47%
COc1ccc(-n2cnc(Cl)c2CO)cc1	11.93%
COCCC1(CNC(=O)Nc2ccc(-n3nccn3)cc2)CCC1	32.79%
Cc1cc(CS(=O)(=O)C(C)C(=O)N(C)c2ccccc2)on1 (stereo unspecified)	-17.42%
Cc1n[nH]c(C)c1CCC(=O)N[C@@H]1CCC[C@@H](Oc2ccccc2)[C@@H]1O	-14.05%

Source: ChEMBL document CHEMBL3988442, “University of Dundee, Small-Polar-MMV Screening Library” (2021)
